Compound activity from PubChem BioAssay.
MCF10A rereplic = inducers of DNA re-replication in MCF 10A breast cells; MCF 10A DNA re-replication, Hoechst nuclear intensity, 48 h; Potency, µM (titrated, usually from 46.1 µM), inactives show at the highest dose activity, positive = re-replication, actives largely listed as activators; 350,000 tested, 2.9% active; AID 624296; note: % of control where 0% means no effect; nearly all actives have a fitted effect of over 50% in size
RORg inh = blocks mouse ROR gamma transcriptional activity; Drosophila S2 Gal4-RORgamma UAS-luciferase reporter, 20 h; Potency, µM (doses to about 53.6 µM), inactives show top-dose activity change, negative = inhibition, hits mostly inhibitors; 310,000 tested, 5.4% active; AID 2551; note: % is set by controls: 0 for no effect and ±100 for the full control effect; nearly all actives have a fitted effect of over 60% in size
Target sequence (P51450 whole entry, looked up, the tested form may be a part): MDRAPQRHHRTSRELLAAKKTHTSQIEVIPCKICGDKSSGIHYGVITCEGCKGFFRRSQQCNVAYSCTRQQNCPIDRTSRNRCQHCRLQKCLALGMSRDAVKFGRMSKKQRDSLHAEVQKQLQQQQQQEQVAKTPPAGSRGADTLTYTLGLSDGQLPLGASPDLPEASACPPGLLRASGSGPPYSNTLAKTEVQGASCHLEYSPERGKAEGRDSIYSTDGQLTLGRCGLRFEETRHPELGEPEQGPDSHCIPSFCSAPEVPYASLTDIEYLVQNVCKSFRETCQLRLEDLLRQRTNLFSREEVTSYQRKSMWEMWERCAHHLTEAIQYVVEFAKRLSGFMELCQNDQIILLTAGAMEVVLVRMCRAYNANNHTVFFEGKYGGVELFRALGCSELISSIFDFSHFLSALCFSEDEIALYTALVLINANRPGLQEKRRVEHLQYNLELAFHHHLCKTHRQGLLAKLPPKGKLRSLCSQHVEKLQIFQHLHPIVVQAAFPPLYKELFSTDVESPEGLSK
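Using a luciferase readout, inhibitors were identified by reduced reporter activity in Drosophila cells coexpressing a copper-inducible Gal4–ROR gamma fusion and UAS-driven Photinus luciferase, incubated 20 hr after 700 uM copper sulfate.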
VP16 counter = counter-screen for ROR gamma inhibitors: Gal4-VP16 reporter. Drosophila S2 Gal4-VP16 UAS-luciferase, luminescence, 20 h. Potency, µM (doses to about 53.6 µM), for the others: top-dose activity, negative = inhibition, usual class: inhibitors. 310,000 tested, 3.5% active;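 note: Gal4-VP16 expression switched on by copper sulfate through the metallothionein promoter; % is set by controls: 0 for no effect and ±100 for the full control effect; nearly all actives have a fitted effect of over 50% in size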
KB-3-1 tox = KB-3-1 parental cell cytotoxicity; Potency, µM (highest dose often 46.1 µM), actives largely listed as cytotoxic; KB-3-1 viability, CellTiter-Glo ATP luminescence, 72 h; 400,000 tested, 1.4% active; note: % is set by controls: 0 for no effect and ±100 for the full control effect; nearly all actives have a fitted effect of over 60% in size
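Multi-concentration cytotoxicity screen in KB-3-1 cells grown in DMEM lacking phenol red with 10% FBS. After 72 h at 37 °C with compound, ATP-dependent luminescence was recorded.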
SW480 rerep = inducers of DNA re-replication in SW480 colon cancer cells; AID 624297; Potency, µM (series often up to 46.1 µM), inactives show at the highest dose re-replication activation, most hits filed as activators; 340,000 tested, 1.8% active; SW480 DNA re-replication, Hoechst DNA content imaging, 48 h; note: % of control where 0% means no effect; nearly all actives have a fitted effect of over 55% in size
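First, 250 cells per well were seeded. Next, compound or vehicle (23 nL) was pinned in, plates sat 48 hr at 37 C. Finally Hoechst was added for 40 min before fluorescence scanning.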
KB-V1 MDR tox = KB-V1 MDR subline cytotoxicity; KB-V1 MDR cells viability, CellTiter-Glo, 72 h; Potency, µM (titrated, usually from 46.1 µM), actives largely listed as cytotoxic; 400,000 tested, 3.4% active; AID 1347076; note: % is set by controls: 0 for no effect and ±100 for the full control effect; nearly all actives have a fitted effect of over 60% in size
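KB-V1 cells (P-gp-expressing MDR subline of KB-3-1) in phenol-red-free DMEM with 10% FBS were exposed to library compounds over a concentration series for 72 h at 37 degrees C. Viability read by CellTiter-Glo luminescence; concentration-effect curves fitted after normalization.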
Starred values were filed as active, the others as inactive; i = inactive; ? = inconclusive; . = not tested or not shown; [ ] = remark or other dose. Shown are actives, neighbours in structure and some others; about 10% of the full set was active somewhere. Calls come from the whole dose curve; as a rule, active = well fitted curve in the direction sought with a large enough effect; inconclusive = small, poorly fitted or top-dose-only effect, or another doubt; inactive = no such curve, though single readings can be large; an effect the other way counts as inactive or inconclusive. Potency is the fitted concentration of half-maximal effect.

SMILES	MCF10A rereplic	RORg inh	VP16 counter	KB-3-1 tox	SW480 rerep	KB-V1 MDR tox
COc1cccc(-c2cncnc2NCc2cccs2)c1	.	9.6%	4.9%	.	.	.
CN1CCN(C(=O)CCCN2C(=O)/C(=C/c3ccccc3)SC2=S)CC1	?	-14.9%	-4.2%	?	?	?
COc1ccccc1NC(=O)CSc1c2c(nc3ccccc13)CCC2	2.3%	?	-14.8%	i	-6.0%	?
Cc1cc(O)cc(O)c1C=NCc1ccco1	?	?	5.62µM*	i	5.4%	i
CCCCn1c(NCc2ccncc2)nc2ccccc21	-6.6%	7.3%	-3.7%	i	13.5%[1.84 µM]	i
COc1ccc(OC)c(NC(=O)c2c3c(nc4ccccc24)CCC3)c1	-0.7%	-16.9%	-0.4%	i	9.4%	6.51µM*
COCCCNC(=O)c1sc2nc(C)c(C(=O)Nc3ccc(C)cc3C)c(-c3ccccc3Cl)c2c1N	.	.	.	i	.	i
Cc1cc(C(=O)OC(C)C(=O)NC2CCCCC2C)c2ccccc2n1 (centres undefined)	.	.	.	i	.	i
O=C(CN1CCN(S(=O)(=O)c2ccc(F)c(Cl)c2)CC1)N1CCc2ccccc21	-3.1%	.	.	?	-5.0%	3.26µM*
CC(=O)N(NC(=O)c1ccccc1Cl)C1CC(=O)N(c2ccc(C)cc2)C1=O (centres undefined)	16.4µM*	2.9%	-6.8%	i	18.0%	i
Cc1ccc2nc(-c3cc(-c4ccccc4)no3)cn2c1	-1.7%	1.41µM*	3.98µM*	i	?	i
COc1ccc(C(=O)NC(=S)N2CC(C)OC(C)C2)cc1OC (centres undefined)	-0.9%	7.94µM*	?	i	2.5%	i
COc1ccc2nc(NC(=O)c3ccc(NC(=O)C4CCCO4)cc3)sc2c1 (centres undefined)	20.6µM*	-20.6%	-17.4%	7.31µM*	?	i
CCn1c(=N)n(CC(=O)c2ccc(Br)s2)c2ccccc21	0.1%	?	?	i	-6.8%	i
Cc1cccc(N(Cc2cc3ccccc3[nH]c2=O)C(=O)c2cccc(Cl)c2)c1	.	.	.	i	.	i
CC(=O)Nc1nc2cc3c(cc2s1)OCO3	?	22.0%	-0.5%	i	-1.1%	i
CCOC(=O)c1sc(Nc2nc3c(OC)cccc3s2)cc1C	23.1µM*	?	?	i	?	?
CCOC(=O)c1c2c(n(C)c1C)C(=O)C(=O)c1ccc(Br)cc1-2	2.06µM*	.	.	3.66µM*	2.59µM*	3.26µM*
COc1oc(C(=O)NC2CCCCC2)c(-c2ccc(Cl)cc2)c1S(=O)(=O)c1ccccc1	26.8%	.	.	?	?	4.61µM*
CS(=O)(=O)c1cc(N2CCOCC2)ccc1CNC[C@H]1O[C@@H](n2cnc3c(=O)[nH]c(N)nc32)[C@H](O)[C@@H]1O	.	.	.	i	.	i
c1cncc(-c2cncnc2NC2CCNCC2)c1	.	26.1%	-5.9%	.	.	.
CN1CCN(C(=O)c2cc3cc(Cl)ccc3[nH]2)CC1	3.1%	13.6%	7.4%	i	3.4%	i
Cc1ccc(Oc2nc3c(c(=O)n(Cc4ccccc4)c(=O)n3C)n2C)cc1C	.	.	.	i	.	?
Cc1ccccc1CSCC(=O)Nc1ccccc1-c1ccccc1	17.4%	-2.3%	-18.4%	i	?	23.1µM*
CC1=NN(c2ccc(Cl)cc2)C(=O)C1	?	-1.5%	?	i	-3.6%	i
Cc1ccc2cc(CN(c3ccccc3)S(=O)(=O)c3ccccc3)c(=O)[nH]c2c1	5.9%	10.5%	-17.9%	i	-17.7%	i
CCc1cc2c(-c3ccccc3)cc(=O)oc2c2c1OCN(Cc1ccc(F)cc1)C2	.	.	.	i	.	i
